Measurements reported in the supplement of paper PMC6555819.

System: VDR:RXRa (NR concentration 270 nM, RXRa partner concentration 90 nM)
Assay: PBM binding z-score (relative to random genomic background probes); higher = stronger binding; sequences stand for … in GC…GCGATTGACAGCGTAGAATGAAGG
Description: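 Protein-binding microarray (Agilent 4x180K custom design, double-stranded 60-nt probes: 5' GC cap, 34-nt variable region, 24-nt constant primer region; full probe sequence given). Purified or IVT nuclear receptor:RXRα heterodimers (3:1 NR:RXRα, mostly 270:90 nM) or homodimers were incubated for 1 h in PBS with 2% milk and no ligand, then detected with Alexa488 antibodies. Fluorescence from o1-orientation probes (~5 replicates averaged) was converted to z-scores against 500 random hg19 background probes. Variable regions are seed direct-repeat (DR0–DR5) sites, all their single-nucleotide variants and half-site ablations.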

Sequence	PBM binding z-score
TATACAGGGTCAAAAGCCAGAGTACGAATGTCGA	4.1
TCTCGGAGGACCCGAAAGGTCAGAGCTCGACATC	2.45
CCGACTGGGGCAAAGGTTATCATACTCAGTACGA	1.46
CGAACTAGGTGAAGGACAGTGAATCTCCGCACGC	-0.403
GGAACGAGGGCAAGGTGATAGCAGAGTTTGATGG	0.867
CGTCAAAGTTCAAGGTACCGTAACAGAAAGCAGC	3.76
TGTAGTTGGTCACGGAGGTCACACACGACGGGTA	5.47
ACTAGCAGGCCAAGGGTCACTCAAGATTAGTCCG	2.61
CCAGACAGGTGAGACGGTAACTCAGCCTCGATTA	-0.29
CCTCGGAGGACAGAAGGTCAGACCTGTCCGCTTT	1.05
GATACAGGGTCAGCTAAAGGCCAGAGTATGGAAA	3
GCTAGTTGTTCAGTAAAAGGTCACACACCGGTCG	3.93
CAAACTAGGGCACGAAAGGTCAAAGTCGAATGAC	5.32
ATCTCTTGGTAAAGTTCAGTGAAAGATCGATAGA	1.6
GCGACTGGGGCATCAGCAGGTTACCTTAACTTAA	-0.355
TCATATAGGTAAACAGGTGAAAGACCGTAAGTTA	1.05
ATCTCTAGGTAAGACTCAGTGCAGTGAAGAACGC	-0.0962
CGAGCTAGGTCATCCAGGACAGTGAATACATTGA	4.4
ATCTCTAGGTAAGACTCAGTTCAGTCAAGAACGC	0.989
CGAACTAGGACAAGGACAGTGAATCTCCGCACGC	-0.159

Sequence	PBM binding z-score
CGTCCAAGGGCAGAGAGGTCAGTGAATGCCGAGT	5.05
GCTAGTAGGCCATTTGGGTCACTCAATGACGGGC	0.995
TTACCAAGGTGAAAGGTCGTTAATGCACGCCTTG	2.95
CGAGCTAGGTCATTGACAGGACAGTGAATAGTAA	2.04
TCATATAGGTATACAGGTGAAAGTCCGTAAGTTA	1.07
CCTACTGGGCCAAGGTCAATGATCAGTCAAAGCA	2.24
ATAAGTAGGTTACATCCGGGTCATTCAGGCTATG	4.06
ATAATGAGGTTAAGATCAGGGAAACAGAATACAT	1.6
CGAACTAGGTCAAGGACAGTGGATCTCCGCACGC	1.22
TCTGCTAGGTCAGTTGGTCATCTAACGAGCTGCC	0.463
CTACCAAGGTGAACAAGGTCGTTCATTACTATTC	6.53
ATATGTCGGTTATCGGGTCATTCAGTTTGCGCAT	4.84
TTTCAAAGTTCAAAGGTAACGTAAGTATCCACAC	5.06
ACAGTCAGGTGAGTGAAGGTAACTCAGCTGGACG	-0.663
CCAGACCGGTGAGAAGGTAACTCAGCCTCGATTA	-0.163
AGTCAAAGTTCACTAGGTACCGTAAGATTCAGCT	4.35
TCTTGTAGATCAAAGGTTAGGAAAGCCGAAGCCT	0.697
AATACAGGGTCATCGTAGGCGAGAGTACGCACAG	5.01
CAAACTAGGTCACGAAAGGTCAAACTCGAATGAC	7.13
TCTATTAGTTGAAGGGCTACCGACGAGTCCGTTT	0.745
